Laboratory results reported in ChEMBL document CHEMBL2218924, “A broad activity screen in support of a chemogenomic map for kinase signalling research and drug discovery” (Biochem J, 2013).

Tests used:
[1] = target: T1, Ephrin type-A receptor 3 (Homo sapiens) (UniProt P29320); settings: at 10 µM
T1 sequence (whole entry): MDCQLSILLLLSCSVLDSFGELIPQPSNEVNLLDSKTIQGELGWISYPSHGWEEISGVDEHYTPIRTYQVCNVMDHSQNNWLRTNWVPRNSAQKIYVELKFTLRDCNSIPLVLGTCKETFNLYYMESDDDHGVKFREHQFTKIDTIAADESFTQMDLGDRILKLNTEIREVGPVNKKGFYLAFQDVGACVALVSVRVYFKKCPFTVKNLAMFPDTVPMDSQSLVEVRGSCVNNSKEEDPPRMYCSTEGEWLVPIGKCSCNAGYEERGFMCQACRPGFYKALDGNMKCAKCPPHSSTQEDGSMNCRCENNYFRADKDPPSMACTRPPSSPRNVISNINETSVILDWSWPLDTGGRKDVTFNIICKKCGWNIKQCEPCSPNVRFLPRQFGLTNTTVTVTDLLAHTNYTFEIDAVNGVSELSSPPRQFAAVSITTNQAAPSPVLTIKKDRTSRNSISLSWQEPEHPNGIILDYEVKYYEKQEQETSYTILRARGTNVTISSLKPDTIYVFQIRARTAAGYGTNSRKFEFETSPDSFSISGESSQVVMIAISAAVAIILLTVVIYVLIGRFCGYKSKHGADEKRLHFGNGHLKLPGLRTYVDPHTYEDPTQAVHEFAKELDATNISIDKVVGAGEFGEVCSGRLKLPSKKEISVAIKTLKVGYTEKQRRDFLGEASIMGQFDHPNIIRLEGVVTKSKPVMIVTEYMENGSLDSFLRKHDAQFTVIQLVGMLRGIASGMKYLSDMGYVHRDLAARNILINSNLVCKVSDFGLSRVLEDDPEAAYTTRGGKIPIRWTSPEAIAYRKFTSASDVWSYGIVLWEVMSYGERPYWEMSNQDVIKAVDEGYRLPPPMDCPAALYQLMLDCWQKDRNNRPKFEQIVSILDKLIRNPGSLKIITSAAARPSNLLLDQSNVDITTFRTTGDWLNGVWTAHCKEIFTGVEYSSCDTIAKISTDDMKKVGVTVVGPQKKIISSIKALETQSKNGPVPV

[2] = target: Ephrin type-A receptor 4 (Homo sapiens) (UniProt P54764); settings: at 10 µM
[3] = target: Ephrin type-A receptor 5 (Homo sapiens) (UniProt P54756); settings: at 10 µM
[4] = target: Ephrin type-A receptor 7 (Homo sapiens) (UniProt Q15375); settings: at 1 µM
[5] = target: Ephrin type-A receptor 7 (Homo sapiens) (UniProt Q15375); settings: at 10 µM
[6] = target: T2, Ephrin type-A receptor 8 (Homo sapiens) (UniProt P29322); settings: at 10 µM
T2 sequence (whole entry): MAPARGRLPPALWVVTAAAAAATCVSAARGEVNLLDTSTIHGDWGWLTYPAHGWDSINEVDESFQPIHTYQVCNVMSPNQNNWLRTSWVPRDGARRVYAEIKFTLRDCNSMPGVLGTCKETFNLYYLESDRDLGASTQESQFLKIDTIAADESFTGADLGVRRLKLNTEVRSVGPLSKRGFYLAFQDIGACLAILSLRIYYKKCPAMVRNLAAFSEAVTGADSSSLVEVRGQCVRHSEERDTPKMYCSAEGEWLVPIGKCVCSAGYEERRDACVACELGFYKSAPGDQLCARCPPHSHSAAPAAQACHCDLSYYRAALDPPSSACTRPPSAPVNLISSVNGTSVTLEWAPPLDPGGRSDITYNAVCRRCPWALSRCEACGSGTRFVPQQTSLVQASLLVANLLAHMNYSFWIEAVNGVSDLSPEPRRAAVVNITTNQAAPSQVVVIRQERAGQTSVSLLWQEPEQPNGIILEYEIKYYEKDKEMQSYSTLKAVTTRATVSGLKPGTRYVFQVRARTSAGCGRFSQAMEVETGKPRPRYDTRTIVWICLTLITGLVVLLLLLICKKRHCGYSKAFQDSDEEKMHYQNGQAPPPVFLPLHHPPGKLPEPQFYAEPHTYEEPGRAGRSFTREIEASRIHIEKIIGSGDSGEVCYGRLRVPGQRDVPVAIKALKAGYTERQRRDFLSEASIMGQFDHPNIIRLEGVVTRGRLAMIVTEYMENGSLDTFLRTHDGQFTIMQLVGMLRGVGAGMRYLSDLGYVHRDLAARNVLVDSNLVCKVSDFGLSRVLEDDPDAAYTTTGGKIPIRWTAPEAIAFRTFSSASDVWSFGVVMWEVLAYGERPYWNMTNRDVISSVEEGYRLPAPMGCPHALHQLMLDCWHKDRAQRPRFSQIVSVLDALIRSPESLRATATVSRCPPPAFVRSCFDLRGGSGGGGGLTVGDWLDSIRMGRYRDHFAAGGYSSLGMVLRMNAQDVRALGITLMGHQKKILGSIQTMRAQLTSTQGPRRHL

[7] = target: T3, Ephrin type-B receptor 1 (Homo sapiens) (UniProt P54762); settings: at 10 µM
T3 sequence (whole entry): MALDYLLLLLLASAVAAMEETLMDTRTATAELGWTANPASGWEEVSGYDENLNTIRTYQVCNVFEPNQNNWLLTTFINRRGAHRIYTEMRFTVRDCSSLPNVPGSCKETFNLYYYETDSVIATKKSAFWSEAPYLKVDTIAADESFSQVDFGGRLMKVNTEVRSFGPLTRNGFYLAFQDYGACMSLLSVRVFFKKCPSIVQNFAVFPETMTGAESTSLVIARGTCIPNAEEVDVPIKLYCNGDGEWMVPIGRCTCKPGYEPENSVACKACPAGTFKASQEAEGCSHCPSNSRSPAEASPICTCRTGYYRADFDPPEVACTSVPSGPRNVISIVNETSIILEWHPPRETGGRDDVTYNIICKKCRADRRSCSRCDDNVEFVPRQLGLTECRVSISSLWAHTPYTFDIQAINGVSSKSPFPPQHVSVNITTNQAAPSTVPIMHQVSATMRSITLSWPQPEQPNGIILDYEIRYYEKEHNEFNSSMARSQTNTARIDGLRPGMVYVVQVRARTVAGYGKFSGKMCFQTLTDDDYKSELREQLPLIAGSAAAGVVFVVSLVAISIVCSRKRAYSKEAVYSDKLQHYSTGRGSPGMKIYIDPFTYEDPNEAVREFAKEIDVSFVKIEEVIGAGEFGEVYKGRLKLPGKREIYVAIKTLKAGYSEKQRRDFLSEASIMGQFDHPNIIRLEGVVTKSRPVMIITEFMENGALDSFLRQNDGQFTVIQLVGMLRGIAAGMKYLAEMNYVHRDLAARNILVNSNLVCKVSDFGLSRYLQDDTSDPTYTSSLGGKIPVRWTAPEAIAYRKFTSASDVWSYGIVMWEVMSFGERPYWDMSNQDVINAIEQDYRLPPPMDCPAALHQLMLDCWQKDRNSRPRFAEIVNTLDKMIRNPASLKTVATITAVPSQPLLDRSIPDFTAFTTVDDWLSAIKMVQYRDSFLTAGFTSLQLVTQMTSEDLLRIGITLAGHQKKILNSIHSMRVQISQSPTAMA

[8] = target: T4, Ephrin type-B receptor 2 (Homo sapiens) (UniProt P29323); settings: at 1 µM
T4 sequence (whole entry): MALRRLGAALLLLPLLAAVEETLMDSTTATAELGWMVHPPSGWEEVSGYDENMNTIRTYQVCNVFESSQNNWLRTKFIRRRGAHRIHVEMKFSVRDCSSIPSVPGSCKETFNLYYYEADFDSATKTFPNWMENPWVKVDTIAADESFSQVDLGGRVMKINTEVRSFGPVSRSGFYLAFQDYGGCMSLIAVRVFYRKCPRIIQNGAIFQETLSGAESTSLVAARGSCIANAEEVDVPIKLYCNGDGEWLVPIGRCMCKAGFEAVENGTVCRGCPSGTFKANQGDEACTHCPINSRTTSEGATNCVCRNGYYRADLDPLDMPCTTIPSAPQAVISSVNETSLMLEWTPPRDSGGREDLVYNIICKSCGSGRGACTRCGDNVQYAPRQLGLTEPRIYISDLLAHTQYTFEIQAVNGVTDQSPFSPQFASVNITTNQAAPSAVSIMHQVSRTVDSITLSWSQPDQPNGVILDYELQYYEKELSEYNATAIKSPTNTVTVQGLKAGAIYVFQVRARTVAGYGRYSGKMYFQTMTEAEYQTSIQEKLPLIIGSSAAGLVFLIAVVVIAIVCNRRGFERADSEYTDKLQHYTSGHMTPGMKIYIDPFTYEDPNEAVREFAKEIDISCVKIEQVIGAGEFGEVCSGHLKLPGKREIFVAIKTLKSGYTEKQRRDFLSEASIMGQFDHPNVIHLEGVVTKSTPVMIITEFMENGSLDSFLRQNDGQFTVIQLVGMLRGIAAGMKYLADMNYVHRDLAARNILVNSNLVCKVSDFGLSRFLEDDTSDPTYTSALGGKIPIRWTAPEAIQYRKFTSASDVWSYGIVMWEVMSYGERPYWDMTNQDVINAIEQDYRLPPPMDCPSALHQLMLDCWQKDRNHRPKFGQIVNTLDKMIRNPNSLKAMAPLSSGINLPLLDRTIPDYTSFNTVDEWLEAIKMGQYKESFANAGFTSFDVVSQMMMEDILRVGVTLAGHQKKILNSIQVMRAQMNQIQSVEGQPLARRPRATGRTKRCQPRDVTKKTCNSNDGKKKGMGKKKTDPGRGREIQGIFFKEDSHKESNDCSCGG

[9] = target: T4, Ephrin type-B receptor 2 (Homo sapiens); settings: at 10 µM
[10] = target: T5, Ephrin type-B receptor 3 (Homo sapiens) (UniProt P54753); settings: at 1 µM
T5 sequence (whole entry): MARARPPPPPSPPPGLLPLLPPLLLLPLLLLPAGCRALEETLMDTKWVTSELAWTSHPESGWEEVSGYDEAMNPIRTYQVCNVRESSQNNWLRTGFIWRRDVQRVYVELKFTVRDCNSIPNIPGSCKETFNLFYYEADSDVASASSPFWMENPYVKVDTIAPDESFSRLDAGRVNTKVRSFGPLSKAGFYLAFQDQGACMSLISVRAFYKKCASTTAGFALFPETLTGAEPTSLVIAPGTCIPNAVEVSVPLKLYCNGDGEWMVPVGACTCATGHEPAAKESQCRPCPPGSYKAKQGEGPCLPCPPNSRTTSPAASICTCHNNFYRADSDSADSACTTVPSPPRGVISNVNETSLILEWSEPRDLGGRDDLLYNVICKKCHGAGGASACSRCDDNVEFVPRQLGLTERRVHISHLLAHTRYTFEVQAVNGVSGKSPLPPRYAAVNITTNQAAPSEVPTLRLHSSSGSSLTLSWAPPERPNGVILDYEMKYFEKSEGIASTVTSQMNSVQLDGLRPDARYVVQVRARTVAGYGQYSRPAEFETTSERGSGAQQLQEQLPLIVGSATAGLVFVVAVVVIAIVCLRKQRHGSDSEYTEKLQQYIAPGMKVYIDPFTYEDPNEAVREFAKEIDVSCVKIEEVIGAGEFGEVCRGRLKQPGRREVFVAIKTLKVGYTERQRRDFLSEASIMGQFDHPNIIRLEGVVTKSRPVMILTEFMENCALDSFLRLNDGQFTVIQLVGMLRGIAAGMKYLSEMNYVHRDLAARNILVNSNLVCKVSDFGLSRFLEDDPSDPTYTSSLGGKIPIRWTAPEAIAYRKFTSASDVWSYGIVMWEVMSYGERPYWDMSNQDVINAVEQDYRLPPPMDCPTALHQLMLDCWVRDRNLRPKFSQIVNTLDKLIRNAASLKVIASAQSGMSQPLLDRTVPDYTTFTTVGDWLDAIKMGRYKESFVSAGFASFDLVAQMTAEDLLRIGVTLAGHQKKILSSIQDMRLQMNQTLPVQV

[11] = target: T6, Ephrin type-B receptor 4 (Homo sapiens) (UniProt P54760); settings: at 1 µM
T6 sequence (whole entry): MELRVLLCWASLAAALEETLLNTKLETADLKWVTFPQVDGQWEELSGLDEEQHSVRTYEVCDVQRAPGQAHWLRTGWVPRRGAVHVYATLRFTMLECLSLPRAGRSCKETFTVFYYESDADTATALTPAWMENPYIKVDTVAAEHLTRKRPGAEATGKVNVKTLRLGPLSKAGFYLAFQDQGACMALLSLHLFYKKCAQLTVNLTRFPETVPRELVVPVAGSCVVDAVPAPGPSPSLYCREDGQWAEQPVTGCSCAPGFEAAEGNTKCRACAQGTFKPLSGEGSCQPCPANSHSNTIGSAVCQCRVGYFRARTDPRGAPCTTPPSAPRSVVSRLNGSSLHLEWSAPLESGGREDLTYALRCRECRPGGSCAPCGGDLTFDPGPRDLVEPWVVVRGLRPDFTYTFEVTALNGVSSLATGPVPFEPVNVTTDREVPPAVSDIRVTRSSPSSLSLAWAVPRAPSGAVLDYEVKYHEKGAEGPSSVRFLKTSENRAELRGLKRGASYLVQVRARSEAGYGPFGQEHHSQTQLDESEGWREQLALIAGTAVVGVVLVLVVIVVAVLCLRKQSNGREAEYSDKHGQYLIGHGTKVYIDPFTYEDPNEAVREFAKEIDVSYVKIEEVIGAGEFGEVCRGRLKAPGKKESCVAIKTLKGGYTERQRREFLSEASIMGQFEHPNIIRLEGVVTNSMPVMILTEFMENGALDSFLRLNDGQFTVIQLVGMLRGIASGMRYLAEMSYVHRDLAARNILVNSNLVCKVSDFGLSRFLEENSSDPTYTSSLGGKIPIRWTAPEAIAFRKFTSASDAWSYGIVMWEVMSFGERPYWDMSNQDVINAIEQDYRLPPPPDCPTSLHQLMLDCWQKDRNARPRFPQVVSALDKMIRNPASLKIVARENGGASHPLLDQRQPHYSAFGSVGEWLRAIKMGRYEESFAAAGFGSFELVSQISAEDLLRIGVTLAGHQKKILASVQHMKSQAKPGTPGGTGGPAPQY

[12] = target: T6, Ephrin type-B receptor 4 (Homo sapiens); settings: at 10 µM
[13] = target: Receptor tyrosine-protein kinase erbB-4 (Homo sapiens) (UniProt Q15303); settings: at 1 µM
[14] = target: Receptor tyrosine-protein kinase erbB-4 (Homo sapiens) (UniProt Q15303); settings: at 10 µM
[15] = target: Focal adhesion kinase 1 (Homo sapiens) (UniProt Q05397); settings: at 1 µM

Receptor tyrosine-protein kinase erbB-4 (Homo sapiens), sequence (Q15303 whole entry): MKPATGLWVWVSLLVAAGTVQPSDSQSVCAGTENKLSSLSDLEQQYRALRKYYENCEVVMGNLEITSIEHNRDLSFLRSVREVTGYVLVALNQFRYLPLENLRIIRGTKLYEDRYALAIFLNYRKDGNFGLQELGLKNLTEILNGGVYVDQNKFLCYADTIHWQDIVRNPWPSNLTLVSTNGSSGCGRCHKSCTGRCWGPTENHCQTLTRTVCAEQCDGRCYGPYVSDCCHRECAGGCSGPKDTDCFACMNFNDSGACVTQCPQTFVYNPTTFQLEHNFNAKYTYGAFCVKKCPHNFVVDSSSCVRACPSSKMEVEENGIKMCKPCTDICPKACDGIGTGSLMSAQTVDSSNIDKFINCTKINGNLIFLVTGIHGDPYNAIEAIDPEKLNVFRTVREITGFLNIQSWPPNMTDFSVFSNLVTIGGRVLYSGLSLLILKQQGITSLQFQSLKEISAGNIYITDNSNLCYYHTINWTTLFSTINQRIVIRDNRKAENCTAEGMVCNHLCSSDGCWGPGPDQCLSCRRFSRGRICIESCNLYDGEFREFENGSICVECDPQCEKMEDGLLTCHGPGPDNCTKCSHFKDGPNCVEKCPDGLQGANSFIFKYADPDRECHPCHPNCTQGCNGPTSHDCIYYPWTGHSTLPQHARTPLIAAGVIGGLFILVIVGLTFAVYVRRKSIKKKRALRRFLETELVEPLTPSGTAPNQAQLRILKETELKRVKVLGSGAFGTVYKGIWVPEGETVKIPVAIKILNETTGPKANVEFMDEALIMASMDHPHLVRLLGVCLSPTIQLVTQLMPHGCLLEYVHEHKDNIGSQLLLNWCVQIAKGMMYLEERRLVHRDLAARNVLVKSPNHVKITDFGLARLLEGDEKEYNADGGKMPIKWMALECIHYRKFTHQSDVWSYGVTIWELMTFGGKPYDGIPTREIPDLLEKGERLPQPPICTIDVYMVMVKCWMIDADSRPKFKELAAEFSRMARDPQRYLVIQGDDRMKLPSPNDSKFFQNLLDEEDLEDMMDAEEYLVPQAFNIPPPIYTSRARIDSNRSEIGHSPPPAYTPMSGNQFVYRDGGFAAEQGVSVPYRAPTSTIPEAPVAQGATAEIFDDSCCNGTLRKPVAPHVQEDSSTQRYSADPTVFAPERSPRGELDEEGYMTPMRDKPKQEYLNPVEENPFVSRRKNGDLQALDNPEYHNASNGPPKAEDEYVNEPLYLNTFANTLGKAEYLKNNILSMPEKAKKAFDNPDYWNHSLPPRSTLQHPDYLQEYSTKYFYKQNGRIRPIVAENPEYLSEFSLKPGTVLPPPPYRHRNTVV
Ephrin type-A receptor 7 (Homo sapiens), sequence (Q15375 28-998 limits assumed): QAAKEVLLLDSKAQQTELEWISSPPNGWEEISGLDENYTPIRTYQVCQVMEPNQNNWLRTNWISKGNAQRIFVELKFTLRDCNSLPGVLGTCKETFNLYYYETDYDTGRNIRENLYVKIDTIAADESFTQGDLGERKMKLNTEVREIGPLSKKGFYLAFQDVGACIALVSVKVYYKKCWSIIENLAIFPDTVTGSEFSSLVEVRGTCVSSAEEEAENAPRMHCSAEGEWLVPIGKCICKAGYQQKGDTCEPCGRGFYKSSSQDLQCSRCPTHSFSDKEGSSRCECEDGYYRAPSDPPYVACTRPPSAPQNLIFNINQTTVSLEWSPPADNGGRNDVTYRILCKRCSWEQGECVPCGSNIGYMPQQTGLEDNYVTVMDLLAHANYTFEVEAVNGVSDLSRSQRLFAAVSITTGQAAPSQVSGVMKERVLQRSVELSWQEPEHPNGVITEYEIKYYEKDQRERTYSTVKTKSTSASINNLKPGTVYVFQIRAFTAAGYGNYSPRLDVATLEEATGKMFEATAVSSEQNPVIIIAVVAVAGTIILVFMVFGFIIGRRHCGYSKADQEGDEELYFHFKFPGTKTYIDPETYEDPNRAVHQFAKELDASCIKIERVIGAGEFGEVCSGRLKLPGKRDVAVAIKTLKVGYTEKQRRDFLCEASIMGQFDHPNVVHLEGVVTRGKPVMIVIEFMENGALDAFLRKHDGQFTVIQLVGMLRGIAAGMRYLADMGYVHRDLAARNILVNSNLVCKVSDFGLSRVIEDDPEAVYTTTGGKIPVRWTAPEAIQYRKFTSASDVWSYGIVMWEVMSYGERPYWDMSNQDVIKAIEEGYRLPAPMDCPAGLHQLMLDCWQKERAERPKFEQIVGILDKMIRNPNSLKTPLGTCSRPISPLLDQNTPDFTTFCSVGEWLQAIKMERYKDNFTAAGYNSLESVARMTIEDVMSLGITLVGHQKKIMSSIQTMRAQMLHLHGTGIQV
Ephrin type-A receptor 4 (Homo sapiens), sequence (P54764 whole entry): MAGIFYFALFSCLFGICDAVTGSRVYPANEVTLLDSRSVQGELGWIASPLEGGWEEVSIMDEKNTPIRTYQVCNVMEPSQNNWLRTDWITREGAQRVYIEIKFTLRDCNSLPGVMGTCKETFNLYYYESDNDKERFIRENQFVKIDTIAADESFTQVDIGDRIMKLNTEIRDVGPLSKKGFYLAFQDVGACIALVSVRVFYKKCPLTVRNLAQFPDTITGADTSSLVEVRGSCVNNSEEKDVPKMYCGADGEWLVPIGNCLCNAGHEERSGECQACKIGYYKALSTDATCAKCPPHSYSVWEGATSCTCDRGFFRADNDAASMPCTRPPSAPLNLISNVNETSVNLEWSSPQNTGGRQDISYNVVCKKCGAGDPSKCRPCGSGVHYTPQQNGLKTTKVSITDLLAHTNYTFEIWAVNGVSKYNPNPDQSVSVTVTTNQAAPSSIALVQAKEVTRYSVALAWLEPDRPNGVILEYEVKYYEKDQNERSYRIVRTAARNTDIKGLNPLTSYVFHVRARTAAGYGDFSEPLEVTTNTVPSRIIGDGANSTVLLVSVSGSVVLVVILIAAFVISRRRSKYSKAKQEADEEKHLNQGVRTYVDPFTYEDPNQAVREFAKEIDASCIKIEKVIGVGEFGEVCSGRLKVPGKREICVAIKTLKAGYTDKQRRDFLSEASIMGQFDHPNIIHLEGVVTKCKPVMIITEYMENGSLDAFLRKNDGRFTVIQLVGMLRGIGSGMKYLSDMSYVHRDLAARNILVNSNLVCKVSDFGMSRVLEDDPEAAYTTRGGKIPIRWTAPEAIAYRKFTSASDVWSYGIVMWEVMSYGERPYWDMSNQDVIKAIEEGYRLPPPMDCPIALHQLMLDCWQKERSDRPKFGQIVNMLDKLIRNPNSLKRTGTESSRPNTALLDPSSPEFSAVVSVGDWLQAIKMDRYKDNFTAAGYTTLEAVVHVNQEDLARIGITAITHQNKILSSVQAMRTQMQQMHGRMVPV
Ephrin type-A receptor 5 (Homo sapiens), sequence (P54756 whole entry): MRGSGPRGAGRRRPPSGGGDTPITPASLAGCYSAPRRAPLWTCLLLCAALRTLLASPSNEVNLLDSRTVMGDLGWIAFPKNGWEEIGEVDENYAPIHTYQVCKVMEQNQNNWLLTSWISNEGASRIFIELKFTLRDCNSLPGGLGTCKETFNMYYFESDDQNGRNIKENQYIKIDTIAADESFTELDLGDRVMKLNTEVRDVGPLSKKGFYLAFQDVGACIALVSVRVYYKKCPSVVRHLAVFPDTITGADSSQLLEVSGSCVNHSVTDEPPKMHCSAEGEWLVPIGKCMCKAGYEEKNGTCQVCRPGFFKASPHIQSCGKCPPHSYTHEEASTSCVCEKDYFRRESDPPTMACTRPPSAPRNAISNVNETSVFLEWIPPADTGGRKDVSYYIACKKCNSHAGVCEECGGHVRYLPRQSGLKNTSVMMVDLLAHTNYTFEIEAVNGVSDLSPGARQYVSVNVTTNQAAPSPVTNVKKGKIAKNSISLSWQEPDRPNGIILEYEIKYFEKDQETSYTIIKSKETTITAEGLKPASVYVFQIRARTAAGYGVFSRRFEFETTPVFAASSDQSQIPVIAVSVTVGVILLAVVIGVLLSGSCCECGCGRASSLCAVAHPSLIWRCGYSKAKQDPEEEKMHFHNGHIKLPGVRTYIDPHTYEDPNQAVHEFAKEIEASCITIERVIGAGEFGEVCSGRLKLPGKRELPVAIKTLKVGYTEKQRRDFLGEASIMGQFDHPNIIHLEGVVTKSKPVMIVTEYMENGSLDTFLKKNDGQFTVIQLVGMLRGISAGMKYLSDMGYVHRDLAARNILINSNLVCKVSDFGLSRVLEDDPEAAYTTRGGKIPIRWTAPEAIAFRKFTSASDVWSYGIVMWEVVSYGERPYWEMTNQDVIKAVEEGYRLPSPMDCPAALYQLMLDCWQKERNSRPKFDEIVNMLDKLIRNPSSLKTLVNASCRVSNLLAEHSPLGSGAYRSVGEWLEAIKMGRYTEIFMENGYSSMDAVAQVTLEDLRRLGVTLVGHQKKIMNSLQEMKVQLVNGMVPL

## Cc1cc(Nc2nc(-c3ccccc3)nc3ccccc23)n[nH]1
[1]
  residual activity: 8%
[2]
  residual activity: 73%
[3]
  residual activity: 33%
[4]
  residual activity: 50%
[5]
  residual activity: 6%
[6]
  residual activity: 68%
[7]
  residual activity: 17%
[8]
  residual activity: 100%
[9]
  residual activity: 48%
[10]
  residual activity: 111% (inactive)
[11]
  residual activity: 75%
[12]
  residual activity: 20%
[13]
  residual activity: 106%
[14]
  residual activity: 45%
[15]
  residual activity: 36%
